# Among all 48,000 compounds or so, about 13,000 (27%) showed an effect of 50% or more. The list shows a part of the results.
# Test system: Wolbachia pipientis
# Assay: Anti-Wolbachia Cell-Based Screen
# Format: functional
# Set-up: scale not given: in the data most compounds retested in dose-response had high values
# Conditions: 5 µM
row,Compound,Percent Effect
1,CC(C)c1nc(CN2CCN(Cc3ccccn3)CC2)cs1,-4.826%
2,CC1CCc2nc(NS(=O)(=O)c3cnn(C)c3)sc2C1 (centres undefined),97.97%
3,Cc1ccc(C(=O)NC(C)CN2CCCC2=O)c(=O)[nH]1 (centres undefined),-26.01%
4,COc1ccc2c(c1)CCCN(C(C)C(=O)N1CCCC1)C2 (centres undefined),19.28%
5,CCc1nc(CN2CCCC(N(C)Cc3cnc(C)s3)C2)no1 (centres undefined),-6.39%
6,CN(CCc1cnn(C)c1)C(=O)C1COc2ccccc2C1 (centres undefined),12.32%
7,Cc1cc(C)c2nc(CN3CC[C@@H](O)C3)cc(O)c2c1,-21.84%
8,CC1CN(C(=O)Nc2cc(C(F)(F)F)c[nH]c2=O)CC(C)(C)O1 (centres undefined),113.6%
9,O=c1n(CCSCc2ccccc2F)nc2ccccn12,16.6%
10,CC(C)(C)c1nnc(CN2CCCC(Cn3cncn3)C2)o1 (centres undefined),3.207%
11,CCS(=O)(=O)N1CC[C@@H]2[C@H](CC1)N(Cc1cccc(C)n1)CCS2(=O)=O.O=C(O)C(F)(F)F,-2.049%
12,COCC(=O)N1CCC(=O)N(C2CCCC2)Cc2cc(F)ccc21,102.4%
13,Cc1ccccc1N1CC2(CCCCN2CC2CC2)CC1=O.O=C(O)C(F)(F)F (centres undefined),0.424%
14,COCC(=O)N1CCC(c2nc3ccc(N4CCOCC4)cn3n2)CC1,-4.439%
15,Cc1ccccc1-c1cncc(C2CCN(C(=O)CN(C)C)CC2)n1,-14.47%
16,Cc1nc(O)c2nnn(C[C@H]3CCCN3C(=O)c3ccccc3C)c2n1,143.4%
17,CN(C)C(=O)NC[C@H]1OC[C@@H]2CCN(Cc3ccoc3)C[C@@H]21,-34.99%
18,CNc1cc(C2CCN2c2ncccn2)nc(C)n1 (centres undefined),95.15%
19,COc1nc2ccccc2cc1CN1CCC(CNS(C)(=O)=O)C1 (centres undefined),-1.226%
20,COCCN1CCC(NCc2c(C)nn(C)c2N(C)C)CC1,-18.36%
21,Cc1ccccc1CSc1nc(N)cc(N2CCOCC(CO)C2)n1 (centres undefined),4.884%
22,CCn1cc(CN2CCC(O)(Cn3nc(C)ccc3=O)CC2)cn1,106.9%
23,Cc1ccc(C)c2c(O)cc(CNCc3ccc(S(N)(=O)=O)cc3)nc12,-3.225%
24,CCc1cnc(N2CC[C@H]3[C@@H]2CCC(=O)N3CC2CCOCC2)nc1.O=C(O)C(F)(F)F,-1.93%
25,O=C(c1ccccc1-c1nc[nH]n1)N1CCOC(C(F)(F)F)C1 (centres undefined),-3.819%
26,COCC1CN(C(=O)CC2=CCCCC2)Cc2nnn(CC3CC3)c21 (centres undefined),25.21%

row,Compound,Percent Effect
1,O=C(CCCOc1ccc(F)cc1F)N1CCCC1Cn1cccn1 (centres undefined),4.503%
2,O=C(Nc1cc(-c2ccncc2)no1)C1CCC1,-23.1%
3,CS(=O)(=O)N1CCCC12CCCN(C(=O)c1ccc3[nH]ccc3c1)C2 (centres undefined),11.97%
4,O=C1CC(c2ccc(C(=O)O)cc2)c2ncn(-c3ccccc3F)c2N1 (centres undefined),10.34%
5,CC1CCN(CCNC(=O)c2ccn(-c3ccccc3)n2)CC1,84.83%
6,Cc1cccc(-c2nc(C)nn2CC(=O)NC(C)C)c1,108.3%
7,CCc1nc(C2CCCN(C(=O)c3ccc(OC(C)C)nc3)C2)no1 (centres undefined),4.592%
8,CCn1cc(S(=O)(=O)NC2CCCC2)cn1,8.847%
9,CCC(CCNCc1cnc(C2CCC2)s1)N1CCCC1=O (centres undefined),3.115%
10,CC(CN1CCC2(CC1)c1nc[nH]c1CCN2S(C)(=O)=O)C(F)(F)F (centres undefined),-8.098%
11,CC(C)CC(=O)N1CCC(Nc2nc(O)cc(-c3ccsc3)n2)CC1,93.38%
12,Cc1nc(C2CCCN2CC(=O)NCCOc2ccccc2)no1 (centres undefined),3.183%
13,CCc1nc(NCC(=O)N2CCOCC2)c2c(n1)c(C)nn2CC,7.048%
14,CC(=O)N(Cc1noc(C2CC2)n1)C1CCN(Cc2ccncc2)C1 (centres undefined),0.6841%
15,CCc1[nH]ncc1C(=O)N1CCCN(Cc2cnn(C(C)C)c2)CC1,-9.524%
16,O=C(NCc1cnn(-c2ccc(F)cc2F)c1)C1CCCO1 (centres undefined),2.744%
17,O=C(Cc1ccc(F)cc1)NCC(O)(c1cccs1)C1CC1 (centres undefined),-8.989%
18,CCNC(c1ccc(OC)cc1)c1cccnc1 (centres undefined),-6.571%
19,COC(=O)C1CN(Cc2cc(F)ccc2Br)CCO1 (centres undefined),-7.364%
20,CC(=O)Nc1cc(Br)cnc1OCC(F)(F)F,-6.07%
21,CN1CCC(CCNC(=O)c2ccc(N(C)S(C)(=O)=O)cc2Cl)CC1,-5.905%
22,CS(=O)(=O)N1C[C@@H]2CC[C@H](C1)N(C(=O)Cn1ccc3ccccc31)C2,-4.366%
23,Cc1ccoc1C(=O)N1CCO[C@H]2[C@H](OCc3ccncc3)CC[C@@H]21,96.45%
24,Cc1nc(-c2ccncc2)nc(N(C)CCc2ccncc2)c1C,0.9394%
25,Cc1ccc(C2CCCN(S(=O)(=O)N3CCOCC3)C2)nc1 (centres undefined),122.5%
26,Cc1cnn(C2CCCN(C(=O)c3cn(-c4ccccc4)nn3)C2)c1 (centres undefined),117.4%

row,Compound,Percent Effect
1,CC(C)Cn1ncc2cc(C(=O)N(C)CCc3ccccc3)cnc21,7.152%
2,O=C1NC(=O)c2c3c(nc(O)c21)CCCC3,98.35%
3,CCn1cnnc1CN(C)Cc1c[nH]nc1-c1ccc(F)cc1,6.499%
4,CSc1ccc(CN(C(=O)c2cc(=O)[nH]c(=O)[nH]2)C2CC2)cc1,1.499%
5,CCc1nc(CNC2CCCc3c2cnn3CC)cs1 (centres undefined),1.475%
6,O=C1NCC2(CCCN(C(=O)Nc3ccc4scnc4c3)CC2)O1 (centres undefined),-9.08%
7,COCCn1cnc(-c2nc(C(=O)N3CCOCC3)c3ccccn23)c1,-9.685%
8,CC(C)NC(=O)N1Cc2nccn2CC(CN2CCCC2)C1.O=C(O)C(F)(F)F (centres undefined),12.37%
9,CN1CC(C(=O)NCCc2ccc3c(c2)OCCO3)CC1=O (centres undefined),92.09%
10,Cc1ccc(N2CCC3(CCN(C(N)=O)CC3)CC2)nn1,5.421%
11,CC(CS(C)(=O)=O)N(C(=O)Nc1cc(F)ccc1Cl)C1CC1 (centres undefined),14.25%
12,O=C(CN1CCN(c2ncnc3c2CCNCC3)CC1)N1CCCCC1,-2.249%
13,O=C(NC1(c2nc(C3CC3)no2)CCCCC1)c1cccnc1O,-6.139%
14,CNc1nc(C(=O)N2CCC3(CCCN(CCOC)C3=O)C2)cs1 (centres undefined),-30.8%
15,CN1CCC[C@H]1c1nc(-c2cncnc2N)no1,-19.35%
16,NC(=O)CN1CCCC(C(=O)N2CCC(O)(Cc3ccccc3)CC2)C1 (centres undefined),12.2%
17,N#Cc1cccnc1Oc1cc(F)c(CN2CCCC2)c(Cl)c1,85.58%
18,CNC(=O)C1CCN(c2ncnc3c2CCN(C(=O)C2CC2)C3)C1 (centres undefined),-3.996%
19,Cc1cc(C)n(CC2CCCN2CCCS(=O)(=O)N(C)C)n1 (centres undefined),-14.18%
20,COc1cc(F)cc(CNC(=O)Nc2ccn(CC(F)F)n2)c1,-8.907%
21,Cn1cc(CNCCOc2ccc(F)c(F)c2)c(-c2cccnc2)n1,7.876%
22,c1ccc2sc(NCC3(N4CCOCC4)CCSC3)nc2c1 (centres undefined),0.766%
23,CCN(C)c1ncnc2c1CCN(c1ccc(C)nn1)CC2,88.89%
24,Cc1ccsc1CNC(=O)c1ccc(N2CCOC2=O)cc1,25.75%
25,COc1ccc(CN2C[C@@H]3CN(Cc4cccnc4)CCO[C@@H]3C2)cc1.O=C(O)C(F)(F)F.O=C(O)C(F)(F)F.O=C(O)C(F)(F)F,13.72%
26,NC(=O)CN1CCC(c2cc(C(F)(F)F)n3ccnc3n2)CC1,134.1%

row,Compound,Percent Effect
1,CCS(=O)(=O)c1ccccc1N1CCC(NC(=O)NC2CCCC2)CC1,-4.776%
2,O=C(CCNC(=O)c1ccoc1)Nc1cc(F)cc(F)c1,-8.538%
3,Cc1nn(CC(=O)N2CCN(Cc3cnn(C)c3C)CC2)cc1Br,123%
4,COc1cccc2c1OCC(C(=O)N1CCC(N3CCSCC3)CC1)C2 (centres undefined),-10.16%
5,CN1C[C@@H](F)[C@@H](OCc2nc3ccc(C#N)cc3[nH]2)C1,11.19%
6,CCN(CC1CC1)C(=O)NCc1nnc2n1CCC2,96.27%
7,Cc1ccc(CN2CCN(Cc3ccncc3)CC2=O)cc1,-11.1%
8,CN(CC(F)F)C(=O)c1cn(-c2ccc(Br)cc2)cn1,1.903%
9,Cn1cc(C(=O)N[C@@H]2CN(Cc3cccnc3)[C@@H]3CCCO[C@@H]32)cn1.O=C(O)C(F)(F)F.O=C(O)C(F)(F)F,-2.49%
10,Cn1ncc2c(=O)[nH]c(CN3CCC(Cc4ccccc4)CC3)nc21,-8.773%
11,CC(NC(=O)Nc1ccncc1)c1ccc2c(c1)CC(=O)N2 (centres undefined),6.994%
12,Cn1cccc1C(=O)NCc1cnc2n1CCN(CC1CC1)C2.O=C(O)C(F)(F)F,-11%
13,Fc1cccc(-n2ccc(CN3CCCCC3Cn3cncn3)n2)c1 (centres undefined),-7.7%
14,N[C@H]1CN(S(=O)(=O)c2cccnc2)C[C@@H]1C1CC1,-0.9551%
15,Cc1cnc(N2CCc3c(CN(C)Cc4ccco4)cncc3C2)nc1,78.05%
16,CN1CC2(CCCN(c3cnccn3)C2)OC1=O (centres undefined),1.527%
17,CSc1ccc(OC(C)C(=O)Nc2c(C)n[nH]c2C)cc1 (centres undefined),-3.157%
18,CN(C)c1nc(N2CCCC2)nc2c1CCN(C(=O)c1ccoc1)CC2,-4.722%
19,CC1c2ncc(COCC3CCOCC3)n2CCN1Cc1cccnc1.O=C(O)C(F)(F)F.O=C(O)C(F)(F)F (centres undefined),-7.39%
20,O=C(CCn1ccc2ncccc2c1=O)N1CCCC1,-7.075%
21,COc1c(CNC2(c3noc(C)n3)CCC2)c(C(C)C)nn1C.Cl,-8.281%
22,Cn1cc(CN(Cc2ccccc2)CC(O)c2cccs2)cn1 (centres undefined),-0.3984%
23,Cc1cc(N2CCCC2c2nnc3n2CCCCC3)nc(N)n1 (centres undefined),170%
24,Cc1nn(C)c(C)c1CC(=O)N1CCCC(n2cccn2)C1 (centres undefined),-0.59%
25,Cc1cc(NC(=O)NCC(C(C)C)N2CCOCC2)n(C)n1 (centres undefined),115.8%
26,Cc1ccc(C(=O)N2CCC3(CCCN(c4ccc(C)nn4)C3)C2)cn1 (centres undefined),4.152%
